Data as given in PubChem BioAssay (NCI).
Compounds without any hit were thinned out: in the full panel of roughly 83,000, 20% have a hit.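 For each line, cells grew in 96-well plates with the test compound present at a single concentration for 48 hours.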 Unmarked numbers belong to inactive results. Calls of active or inactive are those of the source. How the source made its calls: active means growth percent below 10; inactive means the rest.

What was measured:
Test in all cases: NCI-60 one-dose screen, 48 h (100 = growth as untreated, 0 = no growth, -100 = all killed)
BT-549 breast = settings: 10 µM unless noted
MDA-MB-435 melanoma = settings: 10 µM unless noted
SW-620 colon = settings: 10 µM unless noted
MCF7 breast = settings: 10 µM
HCT-116 colon = settings: 10 µM unless noted
HCC-2998 colon = settings: 10 µM unless noted
KM12 colon = settings: 10 µM unless noted

| SMILES | growth (BT-549 breast) | growth (MDA-MB-435 melanoma) | growth (SW-620 colon) | growth (MCF7 breast) | growth (HCT-116 colon) | growth (HCC-2998 colon) | growth (KM12 colon) |
| --- | --- | --- | --- | --- | --- | --- | --- |
| COc1cccc(/C(C#N)=C/c2nc3c(N4CCOCC4)nc(Cl)nc3n2C)c1 | -77% (active) | -80.2% (active) | -72% (active) | -44.1% (active) | -72.9% (active) | 20% | 16.2% |
| O=C(N/N=C/c1ccccc1O)C(=O)Nc1ccc(F)cc1 | 59.3% | 59.3% | 44.5% | 20.9% | 37.6% | 38.8% | 42.3% |
| Fc1ccc(Oc2ccc(Nc3ncnc4onc(-c5ccccc5)c34)cc2)cc1 | 78.6% | 103% | 95% | 94.5% | 99.1% | 105% | 99.5% |
| CCOC(=O)c1ccc2[nH]c(-c3ccccc3)cc(=O)c2c1 | 103% | 107% | 103% | 99.8% | 99.4% | 112% | 105% |
| NC(CCl)=NCCC[C@H](N)C(=O)O | 129% | 100% | 100% | 84.8% | 99% | 99.9% | 106% |
| CC1=NCC2NC(=O)NC(C)=C12 (stereo not drawn) | 96.4% | 98.4% | 99.9% | 111% | 101% | 113% | 104% |
| CC(=Nc1ccccc1)C1=C(O)C(Cc2ccc(F)cc2)NC1=O (stereo not drawn) | 36.8% | -53.7% (active) | 27.4% | 16.3% | 27.5% | 60.4% | 24.5% |
| CCOC(=O)C1=CN(C)C=C(C(=O)OCC)C1c1cc(Br)c(OCC)c(OC)c1 | 84.9% | 15.6% | 48.6% | 14.7% | 43.9% | -16.5% (active) | 48.4% |
| O=C1Nc2ccccc2/C1=C/c1ccc[nH]1 | 57.8% | 101% | 89.3% | 12.8% | 96% | 54.7% | 10.4% |
| O=C(O)c1cn(C2CC2)c2cc(N3CCN(C(=O)C[n+]4ccccc4)CC3)c(F)cc2c1=O | 102% | 99.9% | 105% | 101% | 99.3% | 106% | 103% |
| O=C1CCC(N2C(=O)c3cccc(NCCCCCCOc4ccc(Nc5nccc(Nc6ccccc6)n5)cc4)c3C2=O)C(=O)N1 (stereo not drawn) | 65.1% | 75.9% | 91% | 66.8% | 77.6% | 98.4% | 88.5% |
| CN(O)c1nc(N(C)O)nc(N2CCOCC2)n1 | 60.5% | 42.5% | 52.4% | 15.9% | 12.2% | 40.5% | 45.8% |
| COc1cc(C2C(C#N)=C(N)OC3=C2C(=O)c2ccccc2C3=O)cc(OC)c1O (stereo not drawn) | 57.7% | -31% (active) | 13.4% | 20% | 22.5% | 45% | 14% |
| O=S(=O)(c1ccccc1)n1cc2c(c1-c1ccccc1)CCc1sc(Nc3ccccc3)nc1-2 | 103% | 88% | 94.4% | 72.9% | 83.3% | 110% | 82.7% |
| CCCCc1c(CCC)c(=N)c2ccccc2n1C | 88.1% | 64.9% | 59% | 50.2% | 64.1% | 107% | 77.2% |
| COc1ccccc1C(=O)O/N=C(\N)Cc1cccc2ccccc12 | 99.4% | 105% | 97.3% | 78.9% | 81.5% | 89.4% | 87.9% |
| Cc1nn(-c2nc3ccccc3[nH]2)c2c1C(c1ccc(OCC(N)=O)cc1)CC(=O)N2 (stereo not drawn) | 105% | 98.8% | 88.7% | 96% | 101% | 122% | 109% |

| SMILES | growth (BT-549 breast) | growth (MDA-MB-435 melanoma) | growth (SW-620 colon) | growth (MCF7 breast) | growth (HCT-116 colon) | growth (HCC-2998 colon) | growth (KM12 colon) |
| --- | --- | --- | --- | --- | --- | --- | --- |
| Cn1c(C(=O)c2cccc3ccccc23)nc2ccccc21 | 13% | 17.4% | 22.4% | 15.6% | 22.7% | 6.79% (active) | 25.9% |
| O=S(=O)(c1ccc(NC(=S)NC23CC4CC(CC(C4)C2)C3)cc1)N1CCCCC1 | 93.8% | 96% | 55.8% | 94.2% | 50.5% | 114% | 24.7% |
| CN1C(=O)N(C)C2Nn3c(s/c(=C4\C(=O)N(CCc5ccccc5)c5ccccc54)c3=O)=NC21 (stereo not drawn) | 72.5% | 5.64% (active) | 51.9% | 43.2% | 37.2% | 85.9% | 66.1% |
| CC(=O)O[C@@H]1/C=C/C(=O)N[C@@H](C)CCC/C=C/[C@@H]2CCC[C@H]21 | 117% | 106% | 112% | 98.8% | 104% | 98.5% | 108% |
| CC1=CCC(OC(=O)C(C)(C)CCC(O)(C(=O)OC2(C(C)C)CCC3(C)OC3C2)C(C)C)(C(C)C)CC1 (stereo not drawn) | -88.6% (active) | -98% (active) | -62.1% (active) | -61.1% (active) | -41.2% (active) | -72.8% (active) | -79% (active) |
| O=C1c2ccc3c4c(ccc(c24)C(=O)N1CCCCO)C(=O)N(CCCCO)C3=O | 63.5% | 3.2% (active) | 10.6% | 28.2% | 28.4% | 97.2% | 95.3% |
| Cc1cc2c(c(C)c1Cl)C(=O)/C(=C/c1ccco1)O2 | 103% | 100% | 108% | 24.7% | 98.7% | 97.6% | 75.9% |
| C=CCN1C(=O)/C(=c2\sc3n(c2=O)NC2C(N=3)N(CC)C(=O)N2CC)c2ccccc21 (stereo not drawn) | 48.6% | -7.64% (active) | 34.3% | 34.3% | 14.8% | 38% | 24.5% |
| FC(F)(F)c1cccc(Nc2nc3ccccc3nc2Nc2cccc(C(F)(F)F)c2)c1 | 7.74% (active) | -71.8% (active) | -26.9% (active) | -57% (active) | -41.7% (active) | -55.1% (active) | -37.2% (active) |
| CN1C(=O)N(C)C2C1NN=c1s/c(=C\c3ccc(Cl)cc3Cl)c(=O)n12 (stereo not drawn) | 17.4% | -17% (active) | 27.8% | 17.7% | 8.45% (active) | 21.7% | 6.57% (active) |
| COc1ccc(C2=NN(/C=C3\SC(=O)NC3=Nc3ccc(F)cc3)C(c3ccc(F)cc3)C2)cc1 (stereo not drawn) | 98% | 106% | 99.2% | 94.5% | 105% | 101% | 98.2% |
| COc1ccc(-c2c(-c3ccc(OC)c(O)c3)cnc3ncnn23)cc1 | 102% | 108% | 99.1% | 95.2% | 98% | 109% | 102% |
| CC1(C)CC2(C)OC2C2(C1)N=NC(=Nc1ccccc1)O2 (stereo not drawn) | -19.1% (active) | 59.5% | 23% | 23.9% | 20% | 102% | 87.7% |
| Cc1ccc2cccc(Oc3ccc(Nc4ncnc5onc(-c6ccccc6)c45)cc3)c2n1 | 93.3% | 79.9% | 87% | 79.5% | 58.5% | 100% | 63.8% |
| OCCNc1nc(Nc2ccc(C3=NN(c4cc(Cl)cc(Cl)c4)C(c4ccc(C(F)(F)F)cc4)C3)cc2)nc(N2CCOCC2)n1 (stereo not drawn) | 99.3% | 66.5% | 94% | 30.1% | 66.8% | 76.3% | 68.6% |
| CCn1c(Cc2ccccc2Nc2c(Cl)cccc2Cl)nnc1SCC(=O)NN1C(=O)/C(=C/c2cccc(OC)c2OC)SC1=S | 109% | 103% | 106% | 99.1% | 109% | 115% | 102% |
| C=C1C(=O)O[C@H]2[C@H]1CC/C(COC(=O)/C=C\C(=O)O)=C\CC[C@@]1(C)O[C@@H]21 | 103% | 107% | 105% | 94.3% | 109% | 104% | 106% |
